From PubChem BioAssay (EPA / NIEHS)
Calls of active or inactive are those of the source. How the source made its calls: active means hit-call score of the fitted dose curve at least 0.9, where 1 is the maximum; inactive means score below 0.9.

How the values were obtained:
[1] = APR_HepG2_P-H2AX_72hr: Apredica 72-hour HepG2 Assay for H2AX Phosphorylation (AID 2282916); conditions: imaging, actives raise or lower the signal;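 further: phospho-histone H2A.x immunostain intensity per cell marking DNA damage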
Summary of the method: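 Readout: phospho-H2A.x immunofluorescence (FITC secondary) plus Hoechst nuclear stain, high-content imaging at 20x, six fields/well. HepG2, 72 hr compound exposure, 0.39–200 uM, final DMSO 0.5% v/v. Gain or loss fitted relative to DMSO baseline.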

[2] = APR_HepG2_MitoMembPot_72hr: Apredica 72-hour HepG2 Assay for Mitochondrial Membrane Potential (AID 2282917); conditions: imaging, actives raise or lower the signal
Summary of the method: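 HepG2 cells exposed 72 h to compounds at 0.39–200 uM (0.5% v/v DMSO, duplicates); MitoTracker Red CMXRos 250 nM loaded 30 min before 3.7% formaldehyde fixation, imaged by HCS fluorescence. Bidirectional fit versus DMSO.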

[3] = APR_HepG2_MitoticArrest_72hr: Apredica 72-hour HepG2 Assay for Mitotic Arrest (AID 2282918); conditions: high-content imaging, actives raise or lower the signal
Summary of the method: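 Using high-content imaging of fixed HepG2 cells, phospho-histone H3 signal was measured following a 72 hr incubation with ten-point compound dilutions up to 200 uM. DMSO served as the negative control and baseline for bidirectional curve fitting.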

[4] = APR_HepG2_MicrotubuleCSK_72hr: Apredica 72-hour HepG2 Assay for Microtubule CSK Stabilty (AID 2282919); conditions: HepG2 microtubule cytoskeleton, high-content imaging, actives raise or lower the signal
Summary of the method: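 Ten-point dosing (0.39–200 uM, 0.5% DMSO) of HepG2 for 72 hr, with taxol as the cytoskeletal positive control. The cells were formaldehyde-fixed and then stained with alpha-tubulin/Cy5 and Hoechst. Imaging at 20x used a −2 um Z offset for tubulin.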

[5] = APR_HepG2_P-H2AX_24hr: Apredica 24-hour HepG2 Assay for H2AX Phosphorylation (AID 2282920); conditions: high-content imaging, actives raise or lower the signal
Summary of the method: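 Human HepG2 liver cells, treated 24 hr with test chemicals (0.39–200 uM, final DMSO 0.5% v/v), are fixed and co-stained for phospho-H2A.x and c-Jun with Hoechst. Imaged intensity is fitted in both directions against DMSO controls.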

[6] = APR_HepG2_StressKinase_72hr: Apredica 72-hour HepG2 Assay for Stress Kinase (AID 2282921); conditions: HepG2 stress kinase (phospho-c-Jun) imaging, actives raise or lower the signal
Summary of the method: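 Phospho-c-Jun immunofluorescence measured by high-content imaging at 20x, six fields per well; bidirectional curve fitting against DMSO as baseline. Dosing: 0.39–200 uM, 72 h, 0.5% DMSO final.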

[7] = APR_HepG2_StressKinase_24hr: Apredica 24-hour HepG2 Assay for Stress Kinase (AID 2282922); conditions: HepG2 stress kinase (phospho-c-Jun) imaging, actives raise or lower the signal
Summary of the method: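 After 24 hr compound treatment (up to 200 uM, final DMSO 0.5% v/v), HepG2 cells are fixed and multiplex-labeled; phospho-c-Jun intensity is captured by high-content fluorescence imaging and analyzed relative to DMSO.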

[8] = APR_HepG2_p53Act_72hr: Apredica 72-hour HepG2 Assay for p53 Activation (AID 2282923); conditions: high-content imaging, actives raise or lower the signal;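 further: average cellular p53 protein immunofluorescence intensity in HepG2 cells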
Summary of the method: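 Readout: p53 immunofluorescence quantified by automated high-content imaging at 20x, six fields per well, nuclei located via Hoechst. Dosing ran 72 hr over ten concentrations from 0.39 to 200 uM; bidirectional curve fitting against DMSO baseline.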

[9] = APR_HepG2_MitoMass_72hr: Apredica 72-hour HepG2 Assay for Mitochondrial Mass (AID 2282924); conditions: high-content imaging, actives raise or lower the signal;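 further: MitoTracker Red CMXRos stain intensity per cell imaged as mitochondrial mass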
Summary of the method: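 Steps: treat HepG2 72 hr (0.39–200 uM, duplicate wells); load MitoTracker Red CMXRos, 250 nM, 30 min; fix with 3.7% formaldehyde, permeabilise with 0.5% Triton X-100; capture images, nuclei via Hoechst 33342; fit bidirectionally against DMSO.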

[10] = APR_HepG2_NuclearSize_72hr: Apredica 72-hour HepG2 Assay for Nuclear Size (AID 2282925); conditions: high-content imaging, actives raise or lower the signal
Summary of the method: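 Compounds (0.39–200 uM, final DMSO 0.5%) were applied to HepG2 for 72 hr. Cells were then formaldehyde-fixed, permeabilized and labelled with Hoechst 33342. Nuclear diameter was quantified from six images per well.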

Measured: AC50

OCCO
inactive: all assays above

CCCCCc1ccc(N)cc1
inactive: all assays above

CCN(Cc1cccc(S(=O)(=O)O)c1)c1ccc(C(=C2C=CC(=[N+](CC)Cc3cccc(S(=O)(=O)O)c3)C=C2)c2ccccc2S(=O)(=O)[O-])cc1
inactive: all assays above

CCCCCCCCCCCCO
active: [9] 119 µM
inactive: all other assays above

CCCCCCCCCCCC[N+](C)(C)C
active: [1] 75.4 µM | [3] 13.2 µM | [5] 50.4 µM | [6] 100 µM | [8] 20.5 µM
inactive: [2] | [4] | [7] | [9] | [10]

O=c1ccc2ccccc2o1
active: [2] 100 µM
inactive: all other assays above

Cc1cc(F)ccc1-c1cc(N2CC[C@@H](O)[C@H]2CO)ncc1N(C)C(=O)C(C)(C)c1cc(C(F)(F)F)cc(C(F)(F)F)c1
active: [1] 57.7 µM | [3] 74 µM | [5] 53.8 µM | [8] 65 µM
inactive: all other assays above

CCOC(=O)O[C@H](C)OC(=O)c1ccc2c(c1)cc(C(=O)NC1CCN(C(C)C)CC1)n2Cc1cc(-c2ccc(Cl)s2)on1
active: [4] 94.5 µM | [5] 94.5 µM
inactive: all other assays above

OC12N=C(c3ccccc3)SC1Cc1cc(Cl)ccc12 (centres undefined)
active: [1] 52.1 µM | [2] 0.548 µM | [3] 46.8 µM
inactive: all other assays above

C[C@]12CC[C@@H]3c4ccc(O)cc4CC[C@H]3[C@@H]1CCC2=O
not listed: [8]
inactive: all other assays above

CN(C)C(=O)C1(N2CCCCC2)CCN(CC[C@@]2(c3ccc(Cl)c(Cl)c3)CN(C(=O)c3ccccc3)CCO2)CC1
active: [1] 12.3 µM | [3] 6.87 µM | [5] 19.6 µM | [8] 20.2 µM | [10] 6.79 µM
inactive: all other assays above

Cc1cccc2ccccc12
inactive: all assays above

Cc1ncc(CO)c(CO)c1O
inactive: all assays above

CCCCCCCCCCCO
active: [3] 105 µM | [5] 100 µM
inactive: all other assays above

O=C1O[C@H]([C@@H](O)CO)C(O)=C1O
active: [1] 11.2 µM | [3] 7.73 µM | [8] 10.5 µM | [10] 11.1 µM
inactive: all other assays above

CN1C(=O)CC[C@H]1c1cccnc1
inactive: all assays above

CC/C(=C(/CC)c1ccc(O)cc1)c1ccc(O)cc1
inactive: [4] | [7] | [9] | [10]
active: [1] 68 µM | [2] 71.6 µM | [3] 91.2 µM | [5] 33.1 µM | [6] 28.7 µM | [8] 74.1 µM

Cc1ccc(C(C)C)cc1
inactive: all assays above

C[C@]12CC[C@@H]3c4ccc(O)cc4CC[C@H]3[C@@H]1CC[C@H]2O
active: [5] 62.4 µM
inactive: all other assays above

CCO[Si](CCCNC(N)=O)(OCC)OCC
inactive: all assays above

NCc1cccc(C2CCN(C(=O)c3ccc(C#Cc4ccccc4F)o3)CC2)c1
active: [1] 17.7 µM | [2] 98.3 µM | [3] 17.2 µM | [5] 18.6 µM | [6] 14.3 µM | [8] 11.4 µM | [10] 107 µM
inactive: [4] | [7] | [9]

O=C(OCCCCCCOC(=O)c1ccccc1)c1ccccc1
inactive: all assays above

CN(C)c1ccc(C(=C2C=CC(=[N+](C)C)C=C2)c2ccc(N(C)C)cc2)cc1
active: [1] 4.24 µM | [2] 0.384 µM | [3] 4.11 µM | [4] 12.4 µM | [5] 4.3 µM | [6] 40 µM | [7] 6.59 µM | [8] 19.9 µM | [9] 0.0403 µM
inactive: [10]

CN1C(=O)N(c2ccccc2Br)Cc2cnc(Nc3ccc4c(c3)OCC(CO)O4)nc21 (centres undefined)
active: [1] 3.96 µM | [3] 2.57 µM | [5] 5.05 µM | [8] 4.04 µM | [9] 19.8 µM
inactive: [2] | [4] | [6] | [7] | [10]

NC(=O)c1nc(-c2cccc(-c3cc(F)ccc3OCC(F)(F)C(F)(F)F)c2)n[nH]1
active: [1] 111 µM | [6] 93.4 µM | [10] 100 µM
inactive: all other assays above

O=c1[nH]sc2ccccc12
active: [1] 46.1 µM | [2] 107 µM | [3] 9.46 µM | [5] 5.7 µM | [6] 50.4 µM | [8] 48.5 µM | [9] 13.6 µM
inactive: [4] | [7] | [10]

O=C1c2ccccc2C(=O)N1CCc1noc(-c2ccc(CN3CCCCCC3)s2)n1
inactive: all assays above

c1ccc2ccccc2c1
active: [3] 0.0415 µM | [8] 0.0391 µM | [9] 0.0598 µM
inactive: all other assays above

COc1ccc2cc(S(=O)(=O)N[C@H](CC(=O)N[C@H](Cc3ccc(CN4[C@H](C)CCC[C@@H]4C)cc3)C(=O)N(C)C(C)C)c3ccc4c(c3)OCO4)ccc2c1
inactive: [2] | [4] | [7] | [10]
active: [1] 13.7 µM | [3] 11.1 µM | [5] 21.8 µM | [6] 13.6 µM | [8] 10.7 µM | [9] 45 µM

CCCCCCCCOc1ccc(C(=O)c2ccccc2)c(O)c1
inactive: all assays above

O=C(O)c1ccccc1C(=O)OCc1ccccc1
inactive: all assays above

CC[C@H](NC(=O)c1cc(F)ccc1NS(=O)(=O)c1cccc2cccnc12)c1ccccc1
active: [3] 92.5 µM
inactive: all other assays above

O=C=NCCCCCCN=C=O
inactive: all assays above

O=C(O)c1ccccc1-n1cc(C(=O)O)c(=O)c2cc(Nc3c(F)cc(F)cc3Cl)c(Cl)cc21
inactive: all assays above

CC1=CC(=O)/C(=C(/C)O)C(=O)O1
inactive: all assays above

O=C(O)Cc1cc(I)c(Oc2ccc(O)c(I)c2)c(I)c1
inactive: all assays above

CCCOC(=O)c1cc(O)c(O)c(O)c1
active: [8] 38.8 µM
inactive: all other assays above

CCCCCCCCN(C)CCCCCCCC
inactive: all assays above
